The values that follow come from PubChem BioAssay AID651636 (Sanford-Burnham Center for Chemical Genomics, 2012).

Values joined by “and” are separate entries in the source; they are usually repeats but may differ in a detail not shown here. Equal values may be shown once. About 3,000 (0.83%) of roughly 360,000 compounds were called active. No stated cut-off is given here; in the data, active means inhibition above about 38%; inactive means the rest. Shown is part of a subset that was picked to be rich in actives.

Chain of G-protein coupled receptor 183 (Homo sapiens) (P32249 whole entry, looked up, the tested form may be a part): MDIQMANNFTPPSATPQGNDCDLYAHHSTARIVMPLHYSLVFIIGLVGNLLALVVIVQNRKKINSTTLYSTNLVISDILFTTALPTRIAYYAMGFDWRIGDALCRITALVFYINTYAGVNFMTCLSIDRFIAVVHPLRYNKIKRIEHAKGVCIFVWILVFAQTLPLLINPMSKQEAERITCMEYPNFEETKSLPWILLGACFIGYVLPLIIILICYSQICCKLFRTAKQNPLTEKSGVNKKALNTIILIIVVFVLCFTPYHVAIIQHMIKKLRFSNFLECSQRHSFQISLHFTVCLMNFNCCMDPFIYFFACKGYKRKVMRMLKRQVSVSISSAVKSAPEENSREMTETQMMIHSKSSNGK

The experiment has as its target G-protein coupled receptor 183 (Homo sapiens) (UniProt P32249). Kind of experiment: blockers of oxysterol-driven EBI2 arrestin signaling – cell-based, luminescence, 7a,25-OHC stimulation, uHTS, primary screen (AID 651636).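 Further: enzyme fragment complementation signal reports receptor beta-arrestin coupling in cells; 0% = agonist plus DMSO wells and 100% = wells without agonist.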 Particulars: EBI2 beta-arrestin recruitment, 7a,25-OHC stimulated, at 5 µM, stronger effect = higher value.
For the compound `COC(=O)c1ccc(/C=N/N2C(C)CCCC2C)cc1` (stereo unspecified), the inhibition was -2.67% (inactive).

As for `O=C(/C=C/c1cn(-c2ccccc2)nc1-c1ccc2c(c1)OCCO2)NCCCN1CCOCC1`, the inhibition is 3.63% (inactive).

On to `CCCc1cc(=O)[nH]c(SCC(=O)N2CCN(S(=O)(=O)c3ccc(C)cc3C)CC2)n1`, for which the inhibition was -2.8% (inactive).

Consider `CC1(C)Oc2ccc(C(=O)N3CCOCC3)cc2N(CC(=O)Nc2ccccc2)C1=O`, for which the inhibition was 1.64% (inactive).

In the case of `CSc1ncnc2c1ncn2CCCNCc1cccs1`, the inhibition is -4.51% (inactive).

For the compound `CCC1CO/C(=C(\C(=C(Cl)Cl)N2CCOCC2)[N+](=O)[O-])N1` (stereo unspecified), the inhibition was -3.56% (inactive).

As for `O=C(COc1ccc2c(c1)CCC2)N1CCN(c2ccc(F)cc2)CC1`, the inhibition was 44.5% (active).

As for `COc1ccc([C@H]2CC(=O)C=C(c3ccc(C)cc3)C2)cc1`, the inhibition is 81.1% (active).

`Fc1ccc(Cn2nnnc2C(c2cccs2)N2CCCCCC2)cc1` (stereo unspecified): the inhibition is 6.98% (inactive).

As for `O=C(NCCN1CCOC1=O)C1CCC(=O)N(CCc2ccc(Cl)cc2)C1` (stereo unspecified), the inhibition is 5.95% (inactive).

As for `O=C(NCCS(=O)(=O)N1CCN(c2ccc(F)cc2)CC1)c1ccc2c(c1)OCO2`, the inhibition was 5.18% (inactive).

With `CN1C(=O)CC(N2CCN(c3ccccn3)CC2)C1=O` (stereo unspecified), the inhibition is 1.43% (inactive).

Consider `Cc1cccc(N(CC(=O)Nc2ccc(-c3nc4ccc(C)cc4s3)cc2)S(C)(=O)=O)c1`, for which the inhibition was 9.99% (inactive).

With `O=C(O)C1CC=CCC1C(=O)NCCc1ccccc1` (stereo unspecified), the inhibition was -5.64% (inactive).

Take `O=C(c1cc2ccccc2s1)N1CCN(c2ccccn2)CC1`: the inhibition was 60.8% (active).

`CSc1ccc(Cl)c(C(=O)OCC(=O)N2CCNC2=O)c1`: the inhibition was 5.05% (inactive).

Regarding `O=C(CN1CCN(c2ccc(Cl)cc2)CC1)c1ccccc1`, the inhibition is 2.55% (inactive).

For the compound `Cc1onc(-c2ccccc2Cl)c1C(=O)N(Cc1ccc(N(C)C)cc1)C(C)C`, the inhibition is 1.77% (inactive).

Turning to `O=C(NNC(=O)c1cnccc1C(F)(F)F)c1ccc(Cl)cc1`, the inhibition was -6.52% (inactive).

Consider `COc1ccc(S(=O)(=O)NCC(=O)NCc2cc(=O)n(C)c(=O)n2C)cc1F`, for which the inhibition is 2.08% (inactive).

For the compound `Cc1ccc(-c2nn(-c3ccccc3)cc2/C=C/C(=O)Nc2cccc(S(N)(=O)=O)c2)cc1`, the inhibition was 41.1% (active).

As for `CC[C@]12c3[nH]c4cc(CCC(=O)N(C)C)ccc4c3CCN1C(=O)[C@@H](CC(=O)NCc1ccco1)C[C@@H]2C(=O)N1CCN(C(=O)c2ccco2)CC1`, the inhibition was -5.36% (inactive).

With `COc1ccc(C(=O)NC2CCN(C(=O)Nc3ccc(F)cc3)CC2)cc1`, the inhibition is -4.2% (inactive).

In the case of `Cc1ccc(CN2CC(C(=O)N3CCN(S(=O)(=O)c4ccccc4)CC3)CC2=O)cc1` (stereo unspecified), the inhibition was 3.15% (inactive).

As for `CCN(CC)c1ccc(/C=N/Nc2nc(C)cc(C)n2)c(O)c1`, the inhibition is 42.4% (active).

As to `COc1ccccc1N1CCN(c2nc(C)cc(=O)[nH]2)CC1`, the inhibition was -15.3% (inactive).

With `COc1ccc(NC2CC(=O)N(C)C2=O)cc1` (stereo unspecified), the inhibition is -2.09% (inactive).

As to `COc1ccc(Nc2ncc(C(=O)N3CCN(c4ccccc4OC)CC3)c3ccccc23)cc1`, the inhibition was -13.1% (inactive).

As to `CCOC(=O)N1CCN(C(=O)CSc2ccc(Cl)cc2)CC1`, the inhibition is 84.7% (active).

`Cc1nc(NC(=O)C2CCCCC2)sc1C`: the inhibition is -5.16% (inactive).

Regarding `COC(=O)c1cccc([N+](=O)[O-])c1CS(=O)(=O)c1ccc(C)cc1`, the inhibition is -6.03% (inactive).

Turning to `CC1CCc2sc3nc(N4CCN(CCO)CC4)n4ncnc4c3c2C1` (stereo unspecified), the inhibition was 61.6% (active).

As to `O=C(NC(CC(=O)N1CCN(c2ccccc2)CC1)c1ccccc1)c1ccccc1Cl` (stereo unspecified), the inhibition was 11.4% (inactive).

For the compound `Cc1ccc(S(=O)(=O)NCCSC(C)(C)C)cc1`, the inhibition is -0.527% (inactive).

Take `CCOC(=O)N1CCN(C(=O)C[C@@H]2C[C@@]3(C(=O)OC)CC(C)(C)CC=C3N(Cc3ccco3)C2=O)CC1`: the inhibition is 3.44% (inactive).

As to `Cc1cccc(NC(=O)CN2CCN(C(=O)C3CCN(C(=O)/C=C/c4ccccc4)CC3)CC2)c1C`, the inhibition was 79.2% (active).

`CN1CCN(c2ccccc2NC(=O)COc2ccc(C3CCCCC3)cc2)CC1`: the inhibition was 22.8% (inactive).

`Cc1cccc(-n2c(O)c(C=Nc3ccccc3N)c(=O)[nH]c2=O)c1`: the inhibition was 95.3% (active).

On to `Cc1ccc(-n2ncc3c(=O)n(-c4ccc(C)c(C)c4)c(-c4ccco4)nc32)cc1`, for which the inhibition was 51.2% (active).

For `COc1ccc(NC(=O)CCNS(=O)(=O)c2ccc3c(c2)c(=O)n(C)c(=O)n3C)cc1OC`, the inhibition was -1.47% (inactive).

With `C=C1CCN([C@@H](Cc2ccccc2)C(=O)N2CCOCC2)S(=O)(=O)c2ccccc21`, the inhibition is 5.72% (inactive).

As for `COC(=O)[C@@]12C[C@@H](CC(=O)NCCCCc3ccccc3)C(=O)N(Cc3ccccc3)C1=CCC(C)(C)C2`, the inhibition was 17.4% (inactive).

Take `Cn1c(SCC(=O)OC2CCCCC2)nnc1-c1ccc(S(=O)(=O)N2CCCC2)cc1`: the inhibition is 0.352% (inactive).

In the case of `O=C(CC1SC(N2CCCC2)=NC1=O)Nc1ccc(C(=O)NCCc2ccc(F)cc2)cc1` (stereo unspecified), the inhibition was -2.4% (inactive).

Consider `CCCS(=O)(=O)NC(=O)C1(C)CCCN(C(=O)c2cc(C)on2)C1` (stereo unspecified), for which the inhibition was -3.5% (inactive).

As to `O=C(CCCC(=O)N(CC(=O)NC1CCCC1)Cc1ccccc1Cl)Nc1ccccn1`, the inhibition is -4.48% (inactive).

For `O=S(=O)(c1ccc(Cl)s1)N1CCC2(CC1)OCCO2`, the inhibition was 1.76% (inactive).

For the compound `CCCCn1nnnc1C(c1cccc(OC)c1OC)N1CCN(C/C=C/c2ccccc2)CC1` (stereo unspecified), the inhibition was 24.9% (inactive).

Regarding `CCC(C)(C)NC(=O)c1cc([N+](=O)[O-])ccc1N1CCCCC1`, the inhibition was 79.2% (active).

With `Cc1cc(C)nc(/N=C2\NC(=O)CC(C(=O)O)N2c2ccc(Cl)cc2Cl)n1` (stereo unspecified), the inhibition is -2.42% (inactive).

`Cc1ccc(-c2c(C)n([O-])c3c([n+]2=O)CCC3)cc1`: the inhibition is 0.406% (inactive).

Regarding `CCNc1nc(NC(C)C)nc(OCCOC(=O)c2ccccc2)n1`, the inhibition was -0.581% (inactive).

Regarding `Nc1nc(SCC(=O)NN(c2ccccc2)c2ccccc2)n[nH]1`, the inhibition was -1.98% (inactive).

In the case of `Cc1cccc(NS(=O)(=O)c2ccc(C)c(C(=O)NCc3cccnc3)c2)c1`, the inhibition is -2.61% (inactive).

`Cc1cc(Cl)c2oc(C(=O)NC(C)c3ccncn3)c(C)c2c1` (stereo unspecified): the inhibition was -2.48% (inactive).

With `O=C(CSCc1ccc([N+](=O)[O-])cc1)NCCSCc1ccccc1`, the inhibition is 3.17% (inactive).

In the case of `Cc1ccc(C(=O)N2CCCc3ccccc32)c(Cl)c1`, the inhibition is 10.8% (inactive).

Take `C=CCN(Cc1nc(-c2cc(OC)c3c(c2)OCO3)oc1C)C1CCS(=O)(=O)C1` (stereo unspecified): the inhibition is -4.13% (inactive).

Take `O=C(CCNS(=O)(=O)c1ccccc1)NCCCc1ccccc1`: the inhibition is -0.453% (inactive).

On to `COc1ccc(/C=C(/NC(=O)c2ccccc2)C(=O)Nc2cccc(C(=O)O)c2)cc1`, for which the inhibition is -12.6% (inactive).

For the compound `O=C1NC(Cc2ccccc2)c2nc3ccc(Br)cc3c(=O)n2-c2cc3ccccc3cc21` (stereo unspecified), the inhibition is 37.7% (inactive).

With `CN1CCN(c2cc(=O)n(-c3ccc(Cl)cc3)c(=O)[nH]2)CC1`, the inhibition was -7.79% (inactive).

With `CCOC(=O)C1CCN(C(=O)COc2cccc3ccccc23)CC1`, the inhibition was 6.68% (inactive).

Consider `CC(C)C(=O)N1CCN(CCN=CC2=C(O)CC(c3ccco3)CC2=O)CC1` (stereo unspecified), for which the inhibition was -2.69% (inactive) and -8.63% (inactive).

Consider `COc1cccc(NC(=O)Cn2c3ccc(F)cc3c3nc4n(c(=O)c32)CCS4)c1`, for which the inhibition was 80.8% (active).

For the compound `O=C1C=C(c2cccc(Cl)c2)C[C@@H](c2ccc(F)cc2)C1`, the inhibition is 22.1% (inactive).

As for `O=C(c1cc2ccccc2o1)N1CCN(S(=O)(=O)c2ccc(Cl)s2)CC1`, the inhibition was 91.3% (active).

In the case of `CCNC(=O)COc1cc(C)c(Br)c(C)c1`, the inhibition was -7.22% (inactive).

On to `O=C(Cc1ccccc1)N1CCN(S(=O)(=O)c2ccc([N+](=O)[O-])cc2)CC1`, for which the inhibition was -5.46% (inactive).

For `COc1ccc(-n2cc(-c3ccccc3)c3c(=S)nc[nH]c32)cc1`, the inhibition is 14.3% (inactive).

With `Cc1cc(F)ccc1NC(=S)NCCc1ccccc1`, the inhibition was 1.81% (inactive).

Turning to `CC(=O)NC(Cc1ccccc1)C(=O)NC1CCN(c2ncccc2[N+](=O)[O-])CC1` (stereo unspecified), the inhibition is 5.83% (inactive).

As for `CCC1Nc2ncnc(N3CCN(c4ccccc4)CC3)c2N(Cc2ccc(Cl)cc2)C1=O` (stereo unspecified), the inhibition was 68.8% (active).

For `CCCC(C(=O)N1CCOCC1)N1C(=O)C2C3C=CC(C3)C2C1=O` (stereo unspecified), the inhibition was -18.5% (inactive).

On to `c1ccc(CCn2nnnc2CN2CCN(C3CCCC3)CC2)cc1`, for which the inhibition was -2.13% (inactive).

Consider `CC(=O)c1ccc(S(=O)(=O)Nc2ccc(-c3ccc4nncn4n3)cc2)cc1`, for which the inhibition was 6.72% (inactive).

For `O=C(COc1nsnc1N1CCOCC1)Nc1ccccc1Cl`, the inhibition is -1.57% (inactive).

For `Cc1ccc(-n2ncc3c2ncn2nc(-c4ccco4)nc32)c(C)c1`, the inhibition was -1.3% (inactive).

Turning to `Cc1nn(C)cc1/C=C1\CCC/C(=C\c2cn(C)nc2C)C1=O`, the inhibition was 6.14% (inactive).

Regarding `COC(=O)c1ccc(NC(=O)c2cc3c(CO)cnc(C)c3oc2=Nc2cccc(C(N)=O)c2)cc1`, the inhibition is 12.4% (inactive).

For `COCc1cc(C)n(CC(=O)NCC2CCCO2)c(=O)c1C#N` (stereo unspecified), the inhibition was 2.55% (inactive).

Regarding `N#CC(=C1CCCC1)c1nc(-c2ccc(Cl)cc2)cs1`, the inhibition was 54.1% (active).

As for `COc1ccc(NC(=S)N2N=CCC2c2ccccc2)cc1` (stereo unspecified), the inhibition was 3.93% (inactive).

For the compound `Cc1c(C(=O)N2CCN(c3ccc(F)cc3)CC2)oc2c1C(=O)CCC2`, the inhibition was -8.48% (inactive).

Turning to `Cc1cccc(N2CCN(C(=O)c3cc4c(=O)[nH]c5ccccc5c4n3C)CC2)c1C`, the inhibition is 88.2% (active).

Turning to `O=C(Cc1ccccn1)c1ccc(O)cc1O`, the inhibition was 9.45% (inactive).

With `Cc1c(NC(=O)CN2C(=O)C(=O)N(Cc3ccccc3)C2=O)c(=O)n(-c2ccccc2)n1C`, the inhibition was 0.531% (inactive).

Take `COc1cccc(-c2ccc3c(c2)N(Cc2ccccc2OC)C(=O)C(C)S3)c1` (stereo unspecified): the inhibition was 27.4% (inactive).

Consider `COc1ccc(-c2nnn(Cc3nc(N)nc(N4CCCCC4)n3)n2)cc1`, for which the inhibition was 5.05% (inactive).

Turning to `Cc1ccc(S(=O)(=O)N2CCN(C(=O)CSc3cc(C)ccc3C)CC2)c(C)c1`, the inhibition was 64.3% (active).

As for `Cc1ccc(S(=O)(=O)N2CC3C(=O)C[C@@H](c4ccccc4Cl)N(S(=O)(=O)c4ccc(C)cc4)C3CC2c2ccccc2)cc1` (stereo partly specified), the inhibition was 17% (inactive).
